Measurements taken from PubChem BioAssay AID434970 (Sanford-Burnham Center for Chemical Genomics, 2010).
Among all 11,000 compounds or so, about 310 (2.8%) were called active. This is one part of a sample in which actives are shown more often than they occur. Cut-off read from the data, not from the text of the source: active = activity change below about -85%; inactive = the rest.

Tested on: intestinal alkaline phosphatase [Mus musculus]
Assay: mouse intestinal phosphatase enzyme activation – biochemical, luminescence, single concentration, confirmation (AID 434970)
Settings: purified mouse IAP, CDP-Star luminescence, 30 min, at 10 µM; activation factor: measured here: IAP activation factor, stronger effect = higher value; activity change, negative = activation: stronger effect = lower value

| SMILES | activation factor | activity change, negative = activation |
| --- | --- | --- |
| CCOC(=O)c1ccc(NC(=O)NCc2ccc(OC)cc2)cc1 | 1.49 | -49% (inactive) |
| COc1ccc(S(=O)(=O)N(C)C[C@H]2Oc3ccc(NC(=O)NC4CCCCC4)cc3C(=O)N([C@H](C)CO)C[C@@H]2C)cc1 | 2.74 | -174% (active) |
| Cc1cccc(NC(=O)C2CC(=O)n3cnnc3S2)c1 (stereo not given) | 0.843 | 15.8% (inactive) |
| Cc1ccccc1NC(=O)CCN1CCN(Cc2ccccc2)CC1 | 1.13 | -13.2% (inactive) |
| O=C(O)CC(c1cccc(Cl)c1)n1cccc1 (stereo not given) | 0.964 | 3.65% (inactive) |
| N#C/C(=C/c1ccco1)C(N)=S | 0.434 | 56.5% (inactive) |
| C=CCn1cc(CN2CCC(C(=O)Nc3cccc(-c4cccc(Cl)c4)c3)CC2)c(C)n1 | 3.74 | -274% (active) |
| CCOc1ccc(NC(=O)Nc2cc(C)ccc2OC)cc1 | 1.16 | -15.9% (inactive) |
| CCOC(=O)c1ccc(NC(=O)NC2CCN(CC(=O)NCc3ccc4c(c3)OCO4)CC2)cc1 | 1.61 | -60.6% (inactive) |
| Cc1cc(Cl)ccc1NC(=S)NCCC(c1ccccc1)c1ccccc1 | 2.05 | -105% (active) |
| CC(OC(=O)c1cccs1)C(=O)NCC1CCCO1 (stereo not given) | 1.09 | -9% (inactive) |
| CCOC(=O)c1ccc(N2CCN(c3ccccc3F)CC2)c(NC(=O)Nc2cccc(OC)c2)c1 | 4.62 | -362% (active) |
| Cn1c(=O)cc(SCC(=O)Nc2cccnc2)c2ccccc21 | 0.952 | 4.8% (inactive) |
| C[C@H](CO)N1C[C@H](C)[C@H](CN(C)Cc2ccc(Oc3ccccc3)cc2)Oc2ccc(NC(=O)Nc3cccc4ccccc34)cc2CC1=O | 2.03 | -103% (active) |
| N#Cc1c2c(c(NCc3cccnc3)n3c1nc1ccccc13)CCC2 | 0.779 | 22.1% (inactive) |
| c1coc(C2Nc3ccccc3C3OCCC23)c1 (stereo not given) | 1.1 | -10.4% (inactive) |
| COc1ccc(CN(C(=O)c2ccco2)C2CC(C)N(C)CC2C)cc1 (stereo not given) | 0.982 | 1.75% (inactive) |
| C[C@H]1CN([C@@H](C)CO)C(=O)c2cc(NC(=O)Nc3cccc4ccccc34)ccc2O[C@@H]1CN(C)Cc1ccc(-c2ccccc2)cc1 | 2.14 | -114% (active) |
| CCc1ccc(C(C)NC(=S)NCc2ccc(F)cc2)cc1 (stereo not given) | 1.11 | -10.5% (inactive) |
| Cc1cc(C)nc(SCC(=O)c2ccc([N+](=O)[O-])cc2)n1 | 0.867 | 13.3% (inactive) |
